# Measured values reported in PubChem BioAssay (Tox21).
# Inconclusive results are not listed. Entries that show only a call come without a potency. Values without a mark were called inactive. Active and inactive are the calls of the source. Calls follow the shape of the dose curve; as a rule, active = well fitted cell-killing curve with a large enough effect in the repeat runs; inconclusive = weak or mixed curves, or effect the other way; inactive = flat fitted curve, though single readings scatter.
# Assay: qHTS RealTime-Glo MT Cell Viability Assay in HepG2 cells - 0 hour (AID 1224889); also: nearly all actives have a fitted effect of over 50% in size
# Settings: RealTime-Glo luminescence; series mostly up to 76.8 µM
# From the text: U.S. Tox21 Program National Center for Advancing Translational Sciences [NCATS] NIH Chemical Genomics Center [NCGC] U.S. Environmental Protection Agency [EPA] National Institutes of Environmental Health Sciences [NIEHS] National Toxicology Program [NTP] U.S. Food and Drug Administration [FDA] Tox21 Assay Overview: Measure of cell viability is critical in the cell-base assay. Analysis of cell viability is necessary for the characterization of cell responses to cytotoxic drugs and environmental stress. A RealTime-Glo MT Cell Viability Assay to monitor cell viability in real time of continues cell culture during 40 hours of compound treatment was used to screen Tox21 10K library compounds in HepG2 cells. The RealTime-Glo MT Cell Viability Assay is a nonlytic, homogeneous, bioluminescent method to measure cell viability in real time using a simple, plate-based method. The assay involves adding NanoLuc luciferase and a cell-permeant prosubstrate to cells in culture. Viable cells reduce the proprietary prosubstrate to generate a substrate for NanoLuc luciferase. This substrate diffuses from cells into the surrounding culture medium, where it is rapidly used by the NanoLuc Enzyme to produce a luminescent signal. The signal correlates with the number of viable cells, making the assay well suited for cytotoxicity studies.
# Tox21 Assay Protocol Summary: The mixture of HepG2 cell suspension and reagents were dispensed at 600cells/6 ul/well in 1536-well tissue culture treated black solid bottom plates using a Multidrop dispenser. After the assay plates were incubated at a 37 C/5% CO2 incubator for 5 hours, 23 nL of compounds dissolved in DMSO, positive and negative controls was transferred to the assay plate by a pintool work station. The plates were incubated at 37 C for 40 hours. The luminescence intensity were measured at 0h, 8h, 16h, 24h, 32h and 40h time points using ViewLux plate reader during compound treatment.
SMILES,"activity change, negative = cytotoxicity",Potency
CC1=CC[C@@H]2C[C@H]1C2(C)C,-1.11% [at 15.8 µM],
O=C(O)CCC(=O)c1ccc(-c2ccccc2)cc1,,inactive
O=C1OC[C@H](Cc2cccc(O)c2)[C@H]1Cc1cccc(O)c1,,inactive
CC(C)CC(O)CC(C)C,,inactive
CC(=O)N[C@@H](Cc1ccc(O)cc1)C(=O)O,,inactive
CC(=O)NNC(C)=O,,inactive
C=CC(=O)NC(C)C,,inactive
CC(CCc1ccc(O)cc1)NCCc1ccc(O)c(O)c1 (stereo not given),,inactive
CCOCCC(=O)OCC,,inactive
COc1ccc(C(=O)NCc2ccc(OCCN(C)C)cc2)cc1OC,,inactive
Cc1ccc(Cl)cc1N,,inactive
CC(=O)OCC1=C(C(=O)O)N2C(=O)[C@@H](NC(=O)CSc3ccncc3)[C@H]2SC1,,inactive
Nc1ccc(N=Nc2ccc(N)cc2)cc1,,inactive
O=C(O)c1cc(Cl)cc(Cl)c1O,,inactive
CCCCCCCCCCCCCCN(C)C,-19.6% [at 15.8 µM],
O=C(O)/C=C/c1ccc(O)c(O)c1,,inactive
COC(=O)Nc1nc2ccc(C(=O)C3CC3)cc2[nH]1,,inactive
Cc1ccc(Nc2c(F)cccc2Cl)c(CC(=O)O)c1,,inactive
O=C(O)CO,,inactive
CCO[Si](C)(CCCOCC1CO1)OCC (stereo not given),,inactive

SMILES,"activity change, negative = cytotoxicity",Potency
Cc1cc(CCCOc2c(C)cc(-c3noc(C(F)(F)F)n3)cc2C)on1,,inactive
CCOC(=O)c1ccc(NC(=O)CN2CCCCC2)cc1,,inactive
CS(=O)(=O)c1ccc([C@@H](C[C@H]2CCC(=O)C2)C(=O)Nc2cnccn2)cc1Cl,,inactive
Cc1ccc2c(c1)CCCN2,,inactive
CCCCC(CC)COS(=O)(=O)O (stereo not given),,inactive
CCCCCC,,inactive
COC1CCC=CO1 (stereo not given),,inactive
O=C(O)c1ccc(O)cc1O,,inactive
COc1cc(NC(C)CCCN)c2ncccc2c1 (stereo not given),,inactive
O=C(Oc1ccccc1)c1ccc2ccccc2c1O,,inactive
O=C(O)c1cccc(C[C@@H]2COc3ccc(OCc4nc5cc(F)ccc5s4)cc3[C@@H]2O)c1,,inactive
O=C(O)CCC(=O)OC[C@@H](NC(=O)C(Cl)Cl)[C@H](O)c1ccc([N+](=O)[O-])cc1,,inactive
O=[N+]([O-])C1(Br)COCOC1,,inactive
ClC1=C(Cl)C1(Cl)Cl,,inactive
CC(=O)OCC(C)C,,inactive
CC(C)(C)CCCCCCOC(=O)c1ccccc1C(=O)OCCCCCCC(C)(C)C,,inactive
Nc1ccc(S(=O)(=O)NCc2ccccc2)cc1,,inactive
C1=CCC2CC=CC2C1 (stereo not given),,inactive
O=c1[nH][nH]c(=O)c2cc([N+](=O)[O-])ccc12,,inactive
CCN(CC)CC(=O)Nc1c(C)cccc1C(=O)OC,,inactive
